In PubChem BioAssay (Tox21):
Activity calls are given as the source filed them. The call rests on the fitted dose curve; in most records, active means well fitted curve in the direction sought with a large enough effect in the repeat runs; inconclusive means weak or mixed curves; inactive means flat fitted curve, though single readings scatter.

Test: qHTS assay to test for compound auto fluorescence at 460 nm (blue) in HEK293 cells (AID 720678)
Settings: blue autofluorescence 405/460 nm; series mostly up to 91.3 µM; fluorescence, % of triamterene: at the top concentration
Source text: National Center for Advancing Translational Sciences [NCATS]
NIH Chemical Genomics Center [NCGC]
U.S. Environmental Protection Agency [EPA]
National Institutes of Environmental Health Sciences [NIEHS]
National Toxicology Program [NTP]
U.S. Food and Drug Administration [FDA]
Compound auto fluorescence often interferes with screening of the compound library against various biological targets and signaling pathways. Some of these compounds may have fluorophoric properties. Such properties may interfere with the assay outputs resulting in false positives and/or negatives. To decrease such complications and ensure the compound activities are relevant in terms of biological response, the Tox21 10K compound library was screened for auto fluorescence.
From the fluorophores used as reporter signals in our screening assays, the auto fluorescence equivalencies of compounds against three fluorophores have been evaluated: Triamterene, Fluorescein and Rose Bengal sodium for blue, green and red fluorescence, respectively. The fluorescence intensities were measured using Excitation/Emission wavelengths at 405/460nm, 485/535nm and 540/590nm for blue, green and red labels, respectively. This assay includes the blue fluorescence data.
Tox21 Assay Protocol Summary:
2,000 HEK293 cells in 5 uL of culture medium containing 10% dialyzed FBS per well were dispensed into black wall/clear bottom 1536-well plates using a Multidrop Combi Dispenser (Thermo Scientific). The assay plates were incubated for 4-5 hr at 37C to allow cell attachment to the well bottom, followed by the transfer of 23 nL compound or DMSO vehicle by a pintool work station (Kalypsys, San Diego, CA). After the assay plates were incubated overnight at 37C and 5% CO2, fluorescence intensities in the assay plates were measured by an Envision (PerkinElmer, Shelton, CT) plate reader using three labels for measuring blue, green and red fluorescence at […] 460, 535 and 590nm respectively.
On the % scale 0 is the no-effect control and ±100 the full control effect.

| Structure (SMILES) | fluorescence, % of triamterene | outcome |
| --- | --- | --- |
| O=C(CBr)c1ccccc1 | -0.0037% (inactive) | – |
| CCC(COC(=O)c1cc(OC)c(OC)c(OC)c1)(c1ccccc1)N(C)C (stereo not given) | -0.0237% [at 46 µM] (inactive) | – |
| c1cc2ccc3cccc4ccc(c1)c2c34 | -0.32% [at 95.7 µM] (inactive) | – |
| [CH3][Sn]([CH3])([Cl])[Cl] | – | inactive |
| O=Cc1ccc2c(c1)OCO2 | -0.0366% (inactive) | – |
| CC(Cl)C(C)Cl (stereo not given) | -0.0417% (inactive) | – |
| C=CC(C)=O | 0.124% (inactive) | – |
| Cc1ccccc1CCl | 0.0755% (inactive) | – |
| CC1C(=O)C[C@]2(C(C)C)C[C@H]12 (stereo not given in full) | -0.0062% (inactive) | – |
| O=C(Nc1ccccc1)Nc1ccnc(Cl)c1 | -0.0737% (inactive) | – |
| COP(=S)(OC)Oc1ccc([N+](=O)[O-])cc1Cl | -0.603% (inactive) | – |
| CN(C)c1ccc(N(C)C)cc1 | -0.262% (inactive) | – |
| COC(=O)C(Br)CBr (stereo not given) | -0.106% (inactive) | – |
| CN1C(=O)C(O)N=C(c2ccccc2)c2cc(Cl)ccc21 (stereo not given) | – | inactive |
| CCCN(CCCl)c1c([N+](=O)[O-])cc(C(F)(F)F)cc1[N+](=O)[O-] | 0.0358% (inactive) | – |
| C=CCOC(C)=O | 0.0315% (inactive) | – |
| Cl/C=C\Cl | -0.0545% (inactive) | – |
| NS(=O)(=O)C(F)(F)C(F)(F)C(F)(F)C(F)(F)C(F)(F)C(F)(F)C(F)(F)C(F)(F)F | 0.0755% (inactive) | – |
| CC(=O)NC1CCSC1=O (stereo not given) | – | inactive |
| CC(=O)[C@H]1CC[C@H]2[C@@H]3CC[C@H]4C[C@](C)(O)CC[C@]4(C)[C@H]3CC[C@]12C | 0.084% [at 46 µM] (inactive) | – |

| Structure (SMILES) | fluorescence, % of triamterene | outcome |
| --- | --- | --- |
| CC(C)N(C(=O)COc1nnc(C(F)(F)F)s1)c1ccc(F)cc1 | 0.0013% (inactive) | – |
| CCCN(CCC)c1c([N+](=O)[O-])cc(S(C)(=O)=O)cc1[N+](=O)[O-] | -0.135% (inactive) | – |
| Brc1ccccc1 | -0.0557% (inactive) | – |
| CCCC(Cn1cncn1)c1ccc(Cl)cc1Cl (stereo not given) | -0.0105% (inactive) | – |
| CCOP(=S)(OCC)Oc1cc(Cl)c(Br)cc1Cl | -0.0038% (inactive) | – |
| O=C=Nc1ccc(Cl)cc1 | -0.0316% (inactive) | – |
| CCc1ccc(C(=O)NN(C(=O)c2cc(C)cc(C)c2)C(C)(C)C)cc1 | -0.36% (inactive) | – |
| COC(=O)c1cncn1C(C)c1ccccc1 (stereo not given) | -0.186% [at 46 µM] (inactive) | – |
| O=C1C(Cl)C(CCl)CN1c1cccc(C(F)(F)F)c1 (stereo not given) | -0.0927% (inactive) | – |
| C=CCCl | 0.0281% [at 95.7 µM] (inactive) | – |
| CCCC(=O)Cl | -0.123% (inactive) | – |
| O=C(O)C(F)(F)C(F)(F)C(F)(F)C(F)(F)C(F)(F)C(F)(F)C(F)(F)C(F)(F)C(F)(F)C(F)(F)F | -0.0161% (inactive) | – |
| O=C(O)c1ccccc1C(=O)Nc1cccc2ccccc12 | 0.372% (inactive) | – |
| C[C@@H]1CC[C@H]2[C@@H](C)C(=O)O[C@@H]3O[C@@]4(C)CC[C@@H]1[C@]32OO4 | -0.0986% [at 46 µM] (inactive) | – |
| ClCc1ccccc1 | -0.367% (inactive) | – |
| C=CC(=O)OCC(C)O (stereo not given) | 0.0111% [at 95.7 µM] (inactive) | – |
| O=C(O)CC(Cl)C(=O)O (stereo not given) | -0.345% (inactive) | – |
| OC(c1ccc(Cl)cc1)(c1ccc(Cl)cc1)c1cccnc1 | 0.0241% (inactive) | – |
| C=C(C#N)CCC#N | 0.0716% (inactive) | – |
| CCC(Cl)CCl (stereo not given) | -0.0516% (inactive) | – |
